# Screening results: PubChem, Buhrlage Lab, Dana-Farber Cancer Institute and Novartis Institutes for BioMedical Research (Cambridge, Mass)
# Most compounds without a hit are left out; they make up all but 14% or so of the library.
# USP10 block: inhibitors of human USP10 deubiquitinase; Ubiquitin carboxyl-terminal hydrolase 10 (Homo sapiens), Q14694; purified USP10, Ub-rhodamine fluorescence, 60 min; inhibition, % at 20 µM; actives 1.1% (n = 47,000)
# USP8 block: inhibitors of human USP8 deubiquitinase | AID 1645853, 2021 | purified USP8, Ub-rhodamine cleavage fluorescence, 30 min | actives 4.2% (n = 47,000) | Ubiquitin carboxyl-terminal hydrolase 8 (Homo sapiens), P40818 | inhibition, % at 20 µM
# USP28 block: inhibitors of human USP28 deubiquitinase; Ubiquitin carboxyl-terminal hydrolase 28 (Homo sapiens), Q96RU2; purified USP28, Ub-rhodamine cleavage fluorescence, 30 min; actives 3% (n = 47,000); inhibition, % at 25 µM
# Target sequence (Q96RU2 whole entry, looked up): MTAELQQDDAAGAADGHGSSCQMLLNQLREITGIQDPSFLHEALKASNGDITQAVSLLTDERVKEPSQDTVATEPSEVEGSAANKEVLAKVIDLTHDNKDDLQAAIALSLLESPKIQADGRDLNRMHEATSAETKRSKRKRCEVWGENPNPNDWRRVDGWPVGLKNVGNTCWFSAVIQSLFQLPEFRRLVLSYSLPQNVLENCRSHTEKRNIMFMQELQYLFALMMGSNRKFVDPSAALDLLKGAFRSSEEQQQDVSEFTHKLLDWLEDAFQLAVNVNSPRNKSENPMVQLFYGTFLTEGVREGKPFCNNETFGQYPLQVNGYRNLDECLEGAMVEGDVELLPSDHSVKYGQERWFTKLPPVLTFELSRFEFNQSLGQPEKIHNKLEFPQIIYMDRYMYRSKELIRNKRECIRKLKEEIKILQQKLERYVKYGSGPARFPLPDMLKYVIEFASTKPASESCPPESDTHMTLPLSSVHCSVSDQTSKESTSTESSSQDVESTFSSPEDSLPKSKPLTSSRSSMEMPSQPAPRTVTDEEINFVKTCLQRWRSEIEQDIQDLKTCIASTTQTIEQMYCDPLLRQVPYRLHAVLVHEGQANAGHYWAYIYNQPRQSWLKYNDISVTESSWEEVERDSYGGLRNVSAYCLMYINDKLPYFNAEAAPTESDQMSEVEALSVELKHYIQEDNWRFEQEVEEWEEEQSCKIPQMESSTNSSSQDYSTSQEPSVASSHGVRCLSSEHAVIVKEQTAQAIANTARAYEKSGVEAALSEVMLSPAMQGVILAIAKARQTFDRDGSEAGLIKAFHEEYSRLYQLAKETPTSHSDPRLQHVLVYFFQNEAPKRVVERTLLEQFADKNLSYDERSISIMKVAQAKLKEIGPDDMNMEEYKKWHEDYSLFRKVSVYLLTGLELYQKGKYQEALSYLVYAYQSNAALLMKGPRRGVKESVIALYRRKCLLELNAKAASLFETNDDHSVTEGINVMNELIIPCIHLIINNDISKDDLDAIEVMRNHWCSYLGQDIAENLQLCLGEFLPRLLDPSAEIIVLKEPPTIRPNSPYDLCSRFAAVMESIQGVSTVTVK
# USP17 block: inhibitors of human USP17 deubiquitinase; inhibition, % at 50 µM; AID 1645855, 2021; purified USP17, Ub-rhodamine cleavage fluorescence, 3 h; actives 6.5% (n = 47,000)
# USP30 block: inhibitors of human USP30 deubiquitinase | inhibition, % at 25 µM | purified USP30, Ub-rhodamine cleavage fluorescence | actives 5.3% (n = 47,000) | AID 1645860, 2021 | Ubiquitin carboxyl-terminal hydrolase 30 (Homo sapiens), Q70CQ3
# * marks the source's active call; other numbers are inactive results; . = no result shown. Rule as the data show it: active = inhibition above about 30%; inactive = the rest.
SMILES,USP10 block,USP8 block,USP28 block,USP17 block,USP30 block
O=C(Cn1cnc(-c2noc(-c3ccc(F)cc3)n2)c1)NC1CCCCC1,11,52*,11,26,29
COc1ccc(-c2nc(C)c(C(=O)NCc3ccc(S(N)(=O)=O)cc3)s2)cc1,9,-71,17,57*,19
CCOC(=O)c1csc(NC(=O)c2cc(-c3ccccc3)nc3ccccc23)n1,7,23,6,8,7
O=C(N[C@@H]1C[C@@H](Oc2cccc(F)c2)[C@H](O)[C@H]1O)c1cccc(F)c1,0,-19,-5,-15,-8
Cc1ccc(OC(=O)c2cn(-c3ccccc3)nc2-c2cccnc2)cc1,10,-14,-4,55*,45*
O=C(Nc1ccc(F)cc1)c1noc2c1CCc1sccc1-2,1,-1,6,36*,3
CCOC(=O)c1noc2ncnc(N3CCc4ccccc43)c12,0,-13,-2,8,-1
O=C(NC1(O)C(=O)c2ccccc2C1=O)c1ccc(-c2csnn2)cc1,6,93*,0,85*,32*
Cc1ccc(CNC(=O)[C@H](C)NC(=O)N2CCn3c2nc2ccccc23)cc1,3,-20,47*,65*,80*
COc1ccc(NCc2cc(=O)n3[nH]c(NCc4ccc(C(C)C)cc4)nc3n2)cc1,-12,-41,20,56*,16
Cc1cc(N2CCC(NC(=O)NCc3ccc(F)cc3)C2=O)ccc1F (configuration not stated),5,1,3,70*,12
O=C(Cc1csc(-c2ccccc2)n1)Nc1ccc(N2CCOCC2)cc1,-1,23,9,6,-5
CCCC(=O)N1CCC2(CC1)Nc1ccccc1NC2=O,-2,87*,7,70*,-13
Cc1ccc(S(=O)(=O)Nc2ccc(O)c(S(=O)(=O)c3ccc(C)cc3)c2)cc1,13,33*,25,10,20
CCc1nc(-c2cccc(NC(=O)c3ccc(C#N)cc3)c2)no1,8,2,15,0,0
Cc1cccc(NC(=O)Cn2cccc(S(=O)(=O)N3CCCCCC3)c2=O)c1C,-3,-8,-50,-130,-6
CC(=O)c1cccc(NC(=O)c2sc(-c3ccccc3)nc2C)c1,2,18,33*,19,17
CC1(C)C[C@@H](O)[C@]2(C)CC[C@]3(C)C(=CCC4[C@@]5(C)CC[C@H](O)[C@](C)(CO)[C@@H]5CC[C@]43C)[C@@H]2C1 (some centres not stated),5,3,4,53*,43*
Cc1cc(Nc2ccc(Cl)cc2)n2nc(-c3ccco3)nc2n1,-7,9,0,36*,-163
CN1CCC(Nc2nnc(-c3nnc(C4CC4)o3)c3ccccc23)CC1,2,3,7,6,13
Cc1cc(C)nc(SCCn2c(N3CCC(Cc4ccccc4)CC3)nc3c2c(=O)n(C)c(=O)n3C)n1,4,6,20,41*,56*
CCOC(=O)c1ccc(N(C(=O)Cn2nnc3ccccc32)C(C(=O)NC(C)(C)C)c2cc(OC)c(OC)c(OC)c2)cc1 (configuration not stated),29,-16,8,30*,30
Cc1ccc(CS(=O)(=O)c2cn(CC(=O)Nc3cccc(F)c3)c3ccccc23)cc1,3,25,2,9,-38
COc1cc2c(cc1OC)CN(CC(=O)Nc1cc([N+](=O)[O-])ccc1Cl)CC2,-2,-120,-11,-18,-19
Cc1ccccc1-c1nc(-c2cccc(C(=O)N3CCCC3)c2)no1,2,9,7,14,36*
SMILES,USP10 block,USP8 block,USP28 block,USP17 block,USP30 block
COc1ccc(NC(=O)C2CCN(C3=NS(=O)(=O)c4ccccc43)CC2)cc1,4,3,17,43*,41*
Cc1cnc(CNc2cc(-c3cccc(C(F)(F)F)c3)nc(-c3ccncc3)n2)nc1,-7,-29,-16,-26,-15
O=c1[nH]c(CN2CCN(S(=O)(=O)c3ccccc3)CC2)nc2cc(Cl)ccc12,-7,1,-38,-40,-152
CC(=O)N1CCc2cc(CNC(=O)Nc3cc(C)ccc3C)ccc21,-2,-1,13,43*,67*
CCN(C(=O)Cc1ccccc1OC)c1nc2c(s1)CCc1occc1-2,-13,-93,18,37*,11
Cc1nc(NCc2ccc3c(c2)OCO3)ncc1C(=O)N1CCN(c2ccccn2)CC1,-5,-10,-13,-20,-28
CCOC(=O)c1ccc(NC(=O)CSc2nc(-c3ccco3)nc3cc(=O)[nH]n23)cc1,13,6,7,27,-28
Cc1cccc(C(=O)Nc2cc(C(C)(C)C)on2)c1,3,5,25,7,6
c1cncc(-c2cnc3sc(NCC4CCOCC4)nn23)c1,4,0,-6,-2,-1
Cc1nc(C2CCCCN2C(=O)c2ccccc2)ncc1C(=O)N1CCOCC1 (configuration not stated),0,1,-13,-4,-52
O=C(Nc1cc(S(=O)(=O)N2CCOCC2)ccc1Cl)c1cc2c(s1)CCCC2,7,0,0,4,-1
Cc1ccc(-c2noc(-c3nnc(SCC(=O)NC4CCCC4)n3C)n2)cc1,2,12,10,53*,29
Brc1ccc2nc(Nc3cccc4ccccc34)nc(-c3ccccc3)c2c1,-11,-228,-28,-61,-68
COc1ccc(Cc2noc(C3(c4cccc(Cl)c4)CCOCC3)n2)cc1,3,-4,-12,-25,-16
O=C(Cn1c(-c2ccc(F)cc2)nc2ccccc21)NC1CCCCC1,-3,34*,-9,19,-6
O=C(NCCc1ccccc1)c1nnn(Cc2cccc(Cl)c2)c1-n1cccc1,0,8,78*,15,-41
O=c1c(OC2O[C@H](CO)[C@H](O)[C@H](O)[C@H]2O)c(-c2ccc(O)cc2)oc2cc(O)cc(O)c12 (some centres not stated),-1,-4,-17,21,-18
Cc1cc2cc(CNC(=O)NC3CCCCC3)ccc2n1C,-5,-9,-14,33*,-84
Cn1ncc2c1C(COCC1CC1)N(C(=O)c1cscn1)CC2 (configuration not stated),-4,-70,-4,-6,-17
COc1ccccc1CC(=O)N1CCN(c2cccc3[nH]ccc23)CC1,-6,58*,-5,13,-26
COCC(=O)N1CCC2(C=Cc3ccc(F)cc32)CC1,0,-11,-4,-8,-20
